HP1b binding inh = inhibitors of HP1-beta chromodomain binding to methylated histone tails; Potency, µM (titrated, usually from 114 µM), without a hit: at the highest dose activity change, negative = inhibition, hits mostly inhibitors; AlphaScreen HP1-beta / biotin-H3K9me3 peptide binding; 0.56% of 390,000 active; further: potency means the concentration at half of the fitted maximal effect; nearly all actives have a fitted effect of over 70% in size
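AlphaScreen: HP1-beta (50 nM) preformed 30 min with biotin-H3(1-18)K9me3 peptide (50 nM) in PBS pH 7.4, 0.01% Tween-20. Compound added for 30 min at RT, then streptavidin donor/nickel chelate acceptor beads (10 ug/mL) for 30 min.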
JMJD2A Tudor inh = blocks the human JMJD2A Tudor domain; 4.4% of 390,000 active; Potency, µM (series often up to 114 µM), for the others: at the highest dose activity change, negative = inhibition, most hits filed as inhibitors; AlphaScreen JMJD2A-Tudor / H3K4me3 peptide binding; O75164; further: potency means the concentration at half of the fitted maximal effect; on the % scale 0 is the no-effect control and ±100 the full control effect; nearly all actives have a fitted effect of over 50% in size
BAZ2B inh = inhibitors of human BAZ2B bromodomain; AlphaScreen BAZ2B-H3K14Ac peptide displacement; Potency, µM (doses to about 114 µM), inactives show top-dose activity change, negative = inhibition, actives largely listed as inhibitors; 4.4% of 360,000 active; further: potency means the concentration at half of the fitted maximal effect; on the % scale 0 is the no-effect control and ±100 the full control effect; nearly all actives have a fitted effect of over 60% in size
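Compounds, titrated to a top concentration of 110 uM, were incubated 30 min at room temperature with preformed BAZ2B/acetyl-K14 H3 peptide complex (50 nM each). Proximity signal was measured by AlphaScreen after 20 min with beads.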
G9a block = inhibitors of human histone lysine methyltransferase G9a | Q96KQ7 | G9a H3K9 monomethylation, AlphaScreen, 2 h | Potency, µM (doses to about 102 µM), for the others: at the highest dose activity, negative = inhibition, usual class: inhibitors | 8.8% of 350,000 active | AID 504332; further: potency means the concentration at half of the fitted maximal effect; on the % scale 0 is the no-effect control and ±100 the full control effect; nearly all actives have a fitted effect of over 75% in size
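Compounds were preincubated with 20 nM G9a for 15 min, after which biotinylated H3K9 peptide (500 nM) and SAM (20 uM) started a 2 h room-temperature reaction. Monomethylated product was quantified by antibody-based AlphaScreen chemiluminescence.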
Six1-Eya2 blk = Six1/Eya2 interaction inhibition. AID 651725. 0.56% of 360,000 active. Q15475+O00167. activity change, % (no concentration beside the values). AlphaScreen GST-Six1/His-Eya2 binding, biochemical; hits give low values; in the data active means activity change below about -65%; inconclusive means mostly about -30% to -63%; further: on the % scale 0 is the no-effect control and ±100 the full control effect
Target sequence (O00167 whole entry, looked up): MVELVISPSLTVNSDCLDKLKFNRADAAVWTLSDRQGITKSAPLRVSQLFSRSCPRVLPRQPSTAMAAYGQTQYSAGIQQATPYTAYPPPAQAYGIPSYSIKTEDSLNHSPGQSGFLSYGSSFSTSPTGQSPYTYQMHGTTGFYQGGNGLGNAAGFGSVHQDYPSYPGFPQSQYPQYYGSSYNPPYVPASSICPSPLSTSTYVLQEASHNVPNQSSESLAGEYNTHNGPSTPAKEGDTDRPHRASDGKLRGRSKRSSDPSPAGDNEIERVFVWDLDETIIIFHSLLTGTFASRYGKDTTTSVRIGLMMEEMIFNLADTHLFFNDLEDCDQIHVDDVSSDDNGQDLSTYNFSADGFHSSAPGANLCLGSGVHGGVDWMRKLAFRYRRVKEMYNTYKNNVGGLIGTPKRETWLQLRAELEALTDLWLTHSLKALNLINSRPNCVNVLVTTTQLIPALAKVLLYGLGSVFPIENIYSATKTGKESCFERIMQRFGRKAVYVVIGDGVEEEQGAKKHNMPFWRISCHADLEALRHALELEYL
Target sequence (Q15475 whole entry, looked up): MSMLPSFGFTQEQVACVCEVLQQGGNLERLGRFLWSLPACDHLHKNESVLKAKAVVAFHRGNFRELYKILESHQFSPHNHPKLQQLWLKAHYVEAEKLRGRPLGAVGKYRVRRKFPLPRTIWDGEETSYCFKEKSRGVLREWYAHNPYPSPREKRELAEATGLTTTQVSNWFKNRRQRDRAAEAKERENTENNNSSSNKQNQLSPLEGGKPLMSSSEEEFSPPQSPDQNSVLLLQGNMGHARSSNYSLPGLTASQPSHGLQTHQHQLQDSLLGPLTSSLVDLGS
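Six1/Eya2 binding was read as AlphaScreen signal after compounds were pinned into GST-Six1 plus His-tagged Eya2 (5X stock 250/500 nM) in pH 8.0 Tris/NaCl/TCEP buffer, beads added, then incubated 1 h, 37 C, dark.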
CtBP-E1A blk = blocks the CtBP interaction with E1A | activity change, % (no concentration beside the values) | AlphaScreen GST-E1A/His-CtBP binding, 1536-well; hits give low values | 0.49% of 340,000 active; in the data active means activity change below about -65%; inconclusive means mostly about -30% to -63%; further: on the % scale 0 is the no-effect control and ±100 the full control effect
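GST-E1A and His-tagged CtBP (125 nM each as 5X stock) were preincubated with pin-transferred compound for 2 h at 37 °C in the dark, then glutathione donor and nickel acceptor beads were added for 1 h before AlphaScreen reading.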
* = called active by the depositor; u = inconclusive; x = no result given; ! = not confirmed by another sample; [ ] = another dose, or the depositor's remark. An excerpt weighted towards active compounds, which were near 10% of everything screened. Unless noted, the call rests on the fitted dose curve; in most records, active means well fitted inhibition curve with a large enough effect; inconclusive means small, poorly fitted or top-dose-only effect; inactive means no such curve, though single readings can be large or run the other way.

SMILES | HP1b binding inh | JMJD2A Tudor inh | BAZ2B inh | G9a block | Six1-Eya2 blk | CtBP-E1A blk
CC(C)(C)c1cc[n+](-c2[nH]c(=O)sc2/C=N/NC(=O)c2ccccc2[O-])cc1 | 9% | -26% | -12% | 79µM* | -1 | 15
O=C(NCC(=O)N(c1cccnc1)C(C(=O)NC1CCCC1)c1ccc(F)cc1)c1ccco1 (centres undefined) | x | x | 1% | -3% | x | x
COc1ccccc1OCC(O)CN1CCN(CC(=O)Nc2c(C)cccc2C)CC1 (centres undefined) | 19% | 89µM*! | 0% | 3%[59 µM] | 2 | 2
COc1ccc(OCc2ccc(-c3nc(C#N)c(N4CCN(c5cccc(Cl)c5)CC4)o3)o2)cc1 | 28% | -17% | -29% | -28%[59 µM] | x | x
Cc1c(C)n2c(SCC(=O)N3CCCCCC3)nnc2[nH]c1=O | 51% | -3% | 6% | u | -2 | 2
CN(Cc1cnccn1)C(=O)CC1C(=O)NCCN1Cc1cccc(Oc2ccccc2)c1 (centres undefined) | 19% | -21% | u | 50µM* | -11 | -2
COc1cccc(NC(=O)CN2CCCCCC2)c1 | 26% | -7% | 0% | x | 8 | -9
CC(=O)N1N=C(c2ccccc2OC(=O)/C=C/c2ccccc2)CC1c1ccccc1 (centres undefined) | -9% | -26% | u | -13% | u | -80*
Cc1ccc(NC(=O)CSc2nnc(CNC(=O)c3ccco3)n2C)cc1C | 29% | -6% | 4% | 0% | -5 | 2
CCn1c(CS(=O)Cc2ccc(Cl)cc2Cl)nnc1SCc1c(Cl)cccc1Cl (centres undefined) | 20% | -24% | 8% | 16µM* | 1 | 4
OCC1(CC2CCCCO2)CCN(C/C=C/c2ccccc2)CC1 (centres undefined) | 23% | -4% | 16% | 8% | -3 | 0
O=C1OC2(CCCCC2)OC(=O)C1=CNc1nccs1 | 32% | -12% | -22% | 50µM* | -2 | 2
CCOc1ccc(-n2c(SCC(=O)N3CCCCC3)nc3c([nH]c4ccccc43)c2=O)cc1 | 23%[57 µM] | -1% | -1% | 7%[59 µM] | x | x
O=C(NNC(=O)c1ccc(S(=O)(=O)N2CCOCC2)cc1)c1ccccc1 | 21% | -1% | 12% | 22% | 3 | -10
O=C(NC1CC1)C1CCN(S(=O)(=O)c2cc(Cl)ccc2Cl)CC1 | 26% | -2% | 56µM* | 13µM* | 7 | 8
COc1cc(CNc2ccc3c(c2)OCCO3)ccc1OCC(N)=O | 7% | u | -16% | 1% | -7 | -10
O=C1C2CC=CCC2C(=O)N1c1ncn[nH]1 (centres undefined) | 6% | -13% | u | -28%[59 µM] | 0 | -6
NS(=O)(=O)c1ccc(CCNC(=O)CCCn2c(=O)[nH]c3ccc(Br)cc3c2=O)cc1 | 23% | 2% | -4% | 9% | 6 | 0
Cc1cccc(-n2nnnc2SCC(=O)Nc2cccc(S(N)(=O)=O)c2)c1 | 40% | -12% | -19% | x | 0 | x
Cc1ccc(C(=O)/C=C/C(=O)c2ccc(C)cc2)cc1 | u | -23% | 6% | 1.6µM* | -2 | -13
Cc1cccc2sc(N(CCCN(C)C)C(=O)c3ccc(S(=O)(=O)N4CCc5ccccc5C4)cc3)nc12 | 3% | -28% | -18% | x | 8 | -18
Cc1ccc(CN2CC(N3CCCC3)CS2(=O)=O)cc1 (centres undefined) | x | x | x | x | 9 | -3
O=C(Cc1ccc(F)cc1)Nc1nnc2n1CCS2 | 6%[57 µM] | u | 56µM* | 10µM* | x | x
CC(=O)c1ccc(N2CCN(c3ncnc4c3cnn4-c3cc(Cl)ccc3C)CC2)cc1 | 16% | -15% | 1% | 6%[59 µM] | x | x
CCOc1ccccc1NC(=O)CCS(=O)(=O)c1ccc2c(c1)CC(C)N2C(C)=O (centres undefined) | 21%[57 µM] | -9% | 2% | 25µM* | 1 | x
COC(=O)C1=C(C)N(Cc2ccccc2)C(=NCc2cc(OC)c(OC)c(OC)c2)N[C@H]1c1ccc(Br)cc1 | 11% | u | 10% | x | -3 | -2
CCOC(=O)c1ccc(CN(Cc2ccc(F)cc2)S(=O)(=O)c2ccc(F)c(C(=O)Nc3c(C)cccc3C)c2)cc1 | 17% | -5% | 4% | 5%[59 µM] | x | x
O=C1/C(=C/c2ccc([N+](=O)[O-])cc2)C=C(c2ccccc2)N1c1ccc(O)cc1 | u | u | 10µM* | u | -4 | -10

Source: PubChem (National Center for Advancing Translational Sciences (NCATS))
